Data: PubChem BioAssay (NCI)
About 79,000 compounds went through this panel and 15% of them were active in at least one assay; those are over-represented in the sample as a whole. Cut-off read from the data, not from the text of the source: active = growth inhibition above about 70%; inactive = the rest.

Columns and labels:
[1] = NCI Yeast Anticancer Drug Screen. Data for the rad50 strain (AID 155);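 note: 0% = growth of vehicle-only cultures of the same strain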; conditions: S. cerevisiae rad50 strain growth inhibition; at 50.0 µM; stronger effect = higher value
Method in brief: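 Inhibition values express reduced yeast growth in compound-treated cultures relative to vehicle-treated controls.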

[2] = NCI Yeast Anticancer Drug Screen. Data for the mec2-1 strain (AID 157); conditions: S. cerevisiae mec2-1 strain, at 50.0 µM, stronger effect = higher value
Method in brief: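 Compounds were applied to mec2-1 yeast cells. Their growth was then compared with that of vehicle-treated cultures to give growth inhibition.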

[3] = NCI Yeast Anticancer Drug Screen. Data for the sgs1 mgt1 strain (AID 161);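 note: 0% = growth of cultures given vehicle only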; conditions: S. cerevisiae sgs1 mgt1 strain, at 50.0 µM, stronger effect = higher value
Method in brief: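 This yeast growth screen uses a strain with defined DNA-repair lesions; compound-treated growth is compared with vehicle-treated growth.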

[4] = NCI Yeast Anticancer Drug Screen. Data for the cln2 rad14 strain (AID 165);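 note: 0% = growth equal to vehicle treated cultures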; conditions: S. cerevisiae cln2 rad14 strain, at 50.0 µM, stronger effect = higher value
Method in brief: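 Strain: cln2 rad14 yeast, altered in cell cycle control and DNA damage repair. Read-out: growth inhibition vs vehicle.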

[5] = NCI Yeast Anticancer Drug Screen. Data for the bub3 strain (AID 167); conditions: S. cerevisiae bub3 mutant strain, at 50.0 µM, stronger effect = higher value
Method in brief: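 Steps: expose the mutant yeast strain to compound; grow alongside vehicle-treated cultures; measure growth; express inhibition against the vehicle cultures.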

[6] = NCI Yeast Anticancer Drug Screen. Data for the mlh1 rad18 strain (AID 175); conditions: S. cerevisiae mlh1 rad18 strain growth inhibition; at 50.0 µM; stronger effect = higher value
Method in brief: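 A repair-deficient yeast strain is exposed to test compound, and growth is scored relative to vehicle-treated controls.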

Measured: growth inhibition

C=CCOC(=O)Nc1ccc(S(=O)(=O)N2CCCCC2)cc1
inactive: [1] 9% | [2] 6.1% | [3] 2.95% | [4] -17.4% | [5] 17.6% | [6] -5.15%

OCC(F)(F)C(F)(F)C(F)(F)C(F)(F)C(F)(F)C(F)(F)C(F)(F)C(F)F
inactive: [1] 23.9% | [2] -11.2% | [3] -30.8% | [4] -11.5% | [5] 5.15% | [6] 8.6%

CCOC(=O)/C(C#N)=C/Nc1c(C)n(C)n(-c2ccccc2)c1=O
inactive: [1] 0.95% | [2] 10.3% | [3] 6.75% | [4] 16.4% | [5] -0.85% | [6] 13.6%

O=C1C=C(Nc2ccccc2C(=O)CC(=O)C(=O)Nc2cccc([N+](=O)[O-])c2)c2ccccc2C1=O
inactive: [1] -15.2% | [2] 12.3% | [3] -7.2% | [4] 12.3% | [5] -15.5% | [6] -7.1%

CCC12C=CCN(CCc3c([nH]c4ccccc34)/C=C\1)C2 (stereo not given)
inactive: [1] -8.95% | [2] -8.75% | [3] -7.25% | [4] -1.6% | [5] 6.55% | [6] -15.8%

O=C1C=C(c2ccccc2)C(c2ccccc2)=C1
inactive: [1] 23.6% | [2] 2.8% | [3] -5.2% | [4] 30.1% | [5] -5.6% | [6] 11.1%

N#CC(CCc1ccccc1)(c1ccccc1)c1ccccc1
inactive: [1] -15.5% | [2] -9.05% | [3] -5.85% | [4] -45.5% | [5] 9.5% | [6] -15.7%

O=C1c2ccccc2C(=O)c2cc(Br)ccc21
inactive: [1] -6.75% | [2] -21.6% | [3] 12.4% | [4] -110% | [5] -16.2% | [6] 0.2%

COC(=O)c1c(C)cc(C)c(C(C)=O)c1O
inactive: [1] -16.9% | [2] -14.8% | [3] 0% | [4] -18.7% | [5] 0.75% | [6] -16.1%

N#CCCc1nc(N)nc(N)n1
inactive: [1] -19.7% | [2] -3.7% | [3] -26.9% | [4] -60.3% | [5] -17.7% | [6] 5.85%

N=C(N)SCCCN
inactive: [1] -1.7% | [2] -14.7% | [3] -3.6% | [4] 2.95% | [5] -36% | [6] 29.1%

O=C(Nc1cc2cc([N+](=O)[O-])ccc2oc1=O)c1cccs1
inactive: [1] -12.2% | [2] -30.7% | [3] -6.8% | [4] 4.85% | [5] -40.2% | [6] -15.6%

O=C(c1ccccc1)C(c1ccccc1)C1(O)C(=O)Nc2c(Cl)ccc(Cl)c21 (stereo not given)
inactive: [1] -18.1% | [2] 10.6% | [3] 5% | [4] -0.05% | [5] -8.1% | [6] -29.2%

CCC(CC)C1OCC(O)CO1 (stereo not given) (tested in a mixture with another compound)
inactive: [1] 20.4% | [2] 2.7% | [3] 10% | [4] 6.85% | [5] 22.1% | [6] 17.4%

c1ccc2c(c1)-c1ccccc1C2N1CCCC1
inactive: [1] 14.2% | [2] 14.8% | [3] 4.2% | [4] 10.4% | [5] -0.85% | [6] -7.9%

Cc1c(-c2ccccc2)c(-c2ccccc2)c(C)c(-c2ccc3c(c2)CCCC3)c1-c1ccccc1
inactive: [1] -15% | [2] -3.35% | [3] -33.2% | [4] 1.75% | [5] 22.2% | [6] -16.7%

N[C@H]1c2c(Cl)cccc2C(=O)[C@H]1O
inactive: [1] -3.7% | [2] -1.35% | [3] -23.2% | [4] -4.65% | [5] -2.2% | [6] -49.5%

COc1ccc2[nH]c3c4c(c5cc(C(C)(C)C)ccc5c3c2c1)C(=O)N(c1ccccc1)C4=O
inactive: [1] -12.8% | [2] -13.3% | [3] 3.1% | [4] 16.7% | [5] -14.2% | [6] -8.7%

CC1=c2c(oc3cc(O)c(Nc4c(C)cc(O)cc4O)c(C)c23)=CC(=O)C1=Nc1c(C)cc(O)cc1O
inactive: [1] 17.9% | [2] 7.8% | [3] 0.45% | [4] -2.3% | [5] -35% | [6] 18.4%

COC1(OC)CC(CCl)OC1(OC)OC (stereo not given)
inactive: [1] -2.45% | [2] 0.25% | [3] 12.7% | [4] 1.55% | [5] 3.15% | [6] -4.5%
